We go through 36 compounds from PubChem BioAssay (NCATS).

Calls of active or inactive are those of the source. Entries that show only a call come without a potency. Calls come from the whole dose curve; as a rule, active = well fitted inhibition curve with a large enough effect; inconclusive = small, poorly fitted or top-dose-only effect; inactive = flat fitted curve, though single readings scatter.
Potency is the fitted concentration of half-maximal effect.

DNA polymerase III PolC-type (Bacillus subtilis (strain 168)), sequence (P13267 whole entry, looked up): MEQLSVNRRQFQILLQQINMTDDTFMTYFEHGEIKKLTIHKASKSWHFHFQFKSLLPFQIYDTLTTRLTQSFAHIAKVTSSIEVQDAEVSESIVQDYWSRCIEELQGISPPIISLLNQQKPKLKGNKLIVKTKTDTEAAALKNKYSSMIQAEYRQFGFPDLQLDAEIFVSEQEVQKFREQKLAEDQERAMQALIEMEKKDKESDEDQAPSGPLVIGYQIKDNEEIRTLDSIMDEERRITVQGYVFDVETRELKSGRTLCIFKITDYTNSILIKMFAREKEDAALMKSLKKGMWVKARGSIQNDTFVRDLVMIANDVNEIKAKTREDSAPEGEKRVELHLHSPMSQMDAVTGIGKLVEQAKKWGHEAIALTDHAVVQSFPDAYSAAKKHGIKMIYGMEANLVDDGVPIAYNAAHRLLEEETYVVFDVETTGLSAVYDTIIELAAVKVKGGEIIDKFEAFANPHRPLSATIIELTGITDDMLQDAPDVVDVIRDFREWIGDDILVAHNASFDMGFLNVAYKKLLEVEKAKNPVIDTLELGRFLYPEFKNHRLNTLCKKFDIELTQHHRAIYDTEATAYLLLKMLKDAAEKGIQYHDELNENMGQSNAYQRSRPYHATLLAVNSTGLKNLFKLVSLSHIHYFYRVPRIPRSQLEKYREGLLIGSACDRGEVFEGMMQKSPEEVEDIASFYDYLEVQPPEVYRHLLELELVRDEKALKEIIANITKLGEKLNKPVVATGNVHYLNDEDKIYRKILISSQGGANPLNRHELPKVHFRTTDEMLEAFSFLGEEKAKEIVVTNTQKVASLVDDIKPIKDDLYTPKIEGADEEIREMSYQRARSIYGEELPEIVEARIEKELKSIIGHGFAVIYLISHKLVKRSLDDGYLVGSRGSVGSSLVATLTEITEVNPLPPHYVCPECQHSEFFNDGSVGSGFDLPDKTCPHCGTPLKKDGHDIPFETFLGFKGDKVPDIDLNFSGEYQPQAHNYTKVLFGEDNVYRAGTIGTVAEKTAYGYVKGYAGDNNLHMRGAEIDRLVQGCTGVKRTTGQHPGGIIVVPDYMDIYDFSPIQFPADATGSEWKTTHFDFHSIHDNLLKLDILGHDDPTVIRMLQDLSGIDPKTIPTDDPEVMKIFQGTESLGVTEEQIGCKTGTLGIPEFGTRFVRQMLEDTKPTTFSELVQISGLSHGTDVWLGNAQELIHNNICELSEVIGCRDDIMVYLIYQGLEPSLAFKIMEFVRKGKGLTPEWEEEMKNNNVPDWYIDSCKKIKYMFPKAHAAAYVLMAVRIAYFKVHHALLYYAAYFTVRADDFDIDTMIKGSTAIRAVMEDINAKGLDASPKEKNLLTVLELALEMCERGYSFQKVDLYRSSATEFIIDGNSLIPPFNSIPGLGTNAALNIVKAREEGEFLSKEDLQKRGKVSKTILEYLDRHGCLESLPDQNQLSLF

This test deals with DNA polymerase III PolC-type (Bacillus subtilis (strain 168)) (UniProt P13267). The test is described as follows: qHTS Validation Assay for the Inhibitors of DNA Replication in Gram-Positive Bacteria (AID 485295). To be noted: Gram-positive bacterial DNA replication assay; series mostly up to 57.1 µM. How it is done:
B Subtilis DNA polymerase III holoenzyme complex was assayed for DNA production by fluorescent detection of the double-stranded DNA product with PicoGreen dye. The holoenzyme complex was reconstituted from the following purified protein components: DNA Polymerase III, beta subunit processivity factor, SSB single-stranded DNA binding protein, and Primase. Single-stranded, circular M13Gori was used as a substrate with dNTPs and NTPs also supplied to the substrate reagent. Compounds from the NCGC collection were incubated with the holoenzyme mixture for […] at room temperature to allow binding to occur, and then the reaction was started by the addition of substrate. After 30 min incubation at room temperature, PicoGreen solution containing EDTA was added to stop the reaction and to visualize the double-stranded DNA produced. Reaction progress was measured in a ViewLux CCD imager in fluorescence intensity mode by using 480 nm excitation and 540 nm emission filter set.
1. Thaw screening compounds.
2. Label assay plates. Prepare pipette tips, reagent reservoirs, buffers and controls.
1. Thaw Enzymes, DNA template, Nucleotides and PicoGreen dye concentrate. Thawed enzymes are stable on ice for ~1
week. Other thawed components are stable indefinitely.
2. Prepare sufficient quantities of Enzyme, Substrate and PicoGreen Quench mixes (according to Table II). For the number of
compound plates being screened.
3. Ensure that the tip wash station reservoirs have clean water and turn on recirculating chiller so that the chilled deck position
1. Load 2 uL of EDTA controls (250 mM, Background, 100 % inhibition) and 2 uL of DMSO controls (Negative control, 0%
inhibition) in the screening plates (flat-bottomed black 384-well polypropylene, Greiner Bio-one).
2. Place Enzyme mix reservoir on the chiller position of the liquid handler deck. Make sure that chiller will maintain
temperature of Enzyme mix at 4degC. Substrate mix and PicoGreen Quench can be stored at room temp.
3. Program liquid handling robotics to dispense 18 uL of Enzyme mix into assay plates. Wash tips.
4. Aspirate and dispense 2 uL of compound from compound plates, mix and Incubate at room temperature for 10 minutes.
5. Aspirate 5 ul of Substrate mix, dispense into assay plates and mix by pipetting. Wash tips.
6. Incubate at room temperature (21 +/- 1 deg C) for 20 minutes.
7. Quench reactions by addition of 25 uL PicoGreen Quench mix and mix by pipetting (using HTS robotics or bulk reagent
dispenser such as a Multidrop or uFill). Keep plates in the dark or stacked until ready to read fluorescence.
8. Read fluorescence intensity of plates on plate reader using "Fluorescein (Ex 485 nm/ Em 535 nm, 0.1s)" setting.
For `CCOC(=O)C(C)Oc1cccc2c(=O)n(CC(=O)Nc3ccc4c(c3)OCCO4)ccc12` (stereo unspecified), the Potency entry was “inactive”.

Regarding `O=C(O)c1cccnc1Nc1cccc(C(F)(F)F)c1`, the Potency result was “inactive”.

In the case of `CC(=O)O[C@H]1C(=O)[C@@]2(C)C([C@H](OC(=O)c3ccccc3)[C@]3(O)C[C@H](OC(=O)[C@H](O)[C@@H](NC(=O)c4ccccc4)c4ccccc4)C(C)=C1C3(C)C)[C@]1(OC(C)=O)CO[C@@H]1C[C@@H]2O` (stereo partly specified), the Potency entry is “inactive”.

With `O=C1c2c(O)cc(O)cc2OC(c2ccc(O)c(O)c2)C1O` (stereo unspecified), the Potency result is “inactive”.

Regarding `Cc1c(OCC(F)(F)F)ccnc1CS(=O)c1nc2ccccc2[nH]1` (stereo unspecified), the Potency result is “inactive”.

Regarding `NCCCCNCCCN`, the Potency result was “inactive”.

For `OC(CN1CCN(c2cccc(Cl)c2)CC1)C(c1ccccc1)c1ccccc1` (stereo unspecified), the Potency entry is “inactive”.

Turning to `CC(=O)N1CCN(c2ccc(OC[C@H]3CO[C@](Cn4ccnc4)(c4ccc(Cl)cc4Cl)O3)cc2)CC1`, the Potency result is “inactive”.

`CNC[C@H](O)c1ccc(O)c(O)c1`: the Potency entry was “inactive”.

As to `CC(C)c1ccc2c(c1)c(SC(C)(C)C)c(CC(C)(C)C(=O)O)n2Cc1ccc(Cl)cc1`, the Potency was 21.2 µM (active).

As for `C[C@@H](N)C1CCC(C(=O)Nc2ccncc2)CC1` (stereo partly specified), the Potency entry was “inactive”.

For the compound `Oc1ccc2ccccc2c1SSc1c(O)ccc2ccccc12`, the Potency entry was “inactive”.

As for `O=Nc1c(-c2c(O)[nH]c3cc(Br)ccc23)[nH]c2ccccc12`, the Potency result was “inactive”.

For `O=C1NC(=O)C(c2ccccc2[N+](=O)[O-])=C1Nc1ccc(O)c(Cl)c1`, the Potency result was “inactive”.

Consider `CC1(C)NC(=O)N(c2ccc([N+](=O)[O-])c(C(F)(F)F)c2)C1=O`, for which the Potency entry was “inactive”.

In the case of `NC(=NCc1ccccc1)NC(=O)c1nc(Cl)c(N)nc1N`, the Potency entry was “inactive”.

Turning to `COc1ccccc1N1CCN(CCN(C(=O)C2CCCCC2)c2ccccn2)CC1`, the Potency entry was “inactive”.

On to `CN(C)CCCC1(c2ccc(F)cc2)OCc2cc(C#N)ccc21` (stereo unspecified), for which the Potency entry is “inactive”.

With `Cc1cccc(C#Cc2ccccc2)n1`, the Potency result is “inactive”.

On to `NNc1nncc2ccccc12`, for which the Potency result was “inactive”.

With `COc1cc2nc(N3CCN(C(=O)C4CCCO4)CC3)nc(N)c2cc1OC` (stereo unspecified), the Potency result is “inactive”.

With `O=c1cc(N2CCOCC2)oc2c(-c3ccccc3)cccc12`, the Potency result was “inactive”.

With `CC1(C)C(=O)N(CCN2CCC(C(=O)c3ccc(F)cc3)CC2)c2ccccc21`, the Potency result is “inactive”.

For `O=C(CCc1ccc(O)cc1)c1c(O)cc(O)cc1O`, the Potency result was “inactive”.

On to `O=c1ccc2ccc(O)c(O)c2o1`, for which the Potency entry was “inactive”.

In the case of `COc1ccc2cc([C@H](C)C(=O)O)ccc2c1`, the Potency result is “inactive”.

Take `O=c1c(O)c(-c2cc(O)c(O)c(O)c2)oc2cc(O)cc(O)c12`: the Potency was 15 µM (active).

With `Nc1nc(OCc2ccccc2)c2[nH]cnc2n1`, the Potency result was “inactive”.

As for `O=C(c1ccccc1)c1ccc2n1CCC2C(=O)O` (stereo unspecified), the Potency entry was “inactive”.

In the case of `Nc1ccn([C@@H]2O[C@H](CO)[C@@H](O)C2O)c(=O)n1` (stereo partly specified), the Potency result was “inactive”.

Consider `CCN(CC)C(=S)SSC(=S)N(CC)CC`, for which the Potency result was “inactive”.

As for `COc1cc2c(cc1OC)C1CC(=O)C(CC(C)C)CN1CC2` (stereo unspecified), the Potency entry is “inactive”.

`Oc1ccc(-c2nc(-c3ccc(F)cc3)c(-c3ccncc3)[nH]2)cc1`: the Potency entry is “inactive”.

Take `O=c1c(O)c(-c2ccc(O)cc2O)oc2cc(O)cc(O)c12`: the Potency is 18.9 µM (active).

Regarding `Nc1nc(N)c(N=O)c(OCC2CCCCC2)n1`, the Potency result is “inactive”.

`O=C1c2ccccc2-c2n[nH]c3cccc1c23`: the Potency result was “inactive”.
